# Substitutions are numbered along the chain they refer to.
# Columns and labels:
# Experiment in all cases: PBM; 200 nM protein, PBS
# Conditions in all cases: dsDNA, one strand shown
# NKX2-5 [1] = target: NKX2-5 (Homo sapiens, UniProt P52952 125-210, R139K)
# PAX4 [2] = target: T1, PAX4 (Homo sapiens, UniProt O43316 9-242, R200K)
# T1 sequence: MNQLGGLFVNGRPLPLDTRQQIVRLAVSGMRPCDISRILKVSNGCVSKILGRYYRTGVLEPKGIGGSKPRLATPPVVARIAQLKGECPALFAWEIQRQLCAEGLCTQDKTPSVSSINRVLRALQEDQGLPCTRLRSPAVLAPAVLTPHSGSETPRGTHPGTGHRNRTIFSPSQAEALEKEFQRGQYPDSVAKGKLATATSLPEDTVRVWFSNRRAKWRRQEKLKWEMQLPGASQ
# PRRX1 [3] = target: PRRX1 (Homo sapiens, UniProt P54821 80-166, F113S)
# PAX4 [4] = target: T2, PAX4 (Homo sapiens, UniProt O43316 9-242)
# T2 sequence: T1 sequence with K192R
# MSX2 [5] = target: MSX2 (Homo sapiens, UniProt P35548 130-214, R199I)
# PAX4 [6] = target: T3, PAX4 (Homo sapiens, UniProt O43316 9-242, R200Q)
# T3 sequence: T1 sequence with K192Q
# PAX4 [7] = target: T4, PAX4 (Homo sapiens, UniProt O43316 9-242, F177V)
# T4 sequence: T1 sequence with F169V, K192R
# MSX2 [8] = target: MSX2 (Homo sapiens, UniProt P35548 130-214)
# PAX4 [9] = target: T5, PAX4 (Homo sapiens, UniProt O43316 9-242, F177Y)
# T5 sequence: T1 sequence with F169Y, K192R
# MSX2 [10] = target: MSX2 (Homo sapiens, UniProt P35548 130-214, F161Y)
# PAX4 [11] = target: T6, PAX4 (Homo sapiens, UniProt O43316 9-242, R227W)
# T6 sequence: T1 sequence with K192R, R219W
# PRRX1 [12] = target: PRRX1 (Homo sapiens, UniProt P54821 80-166)
# NKX2-5 [13] = target: NKX2-5 (Homo sapiens, UniProt P52952 125-210)
# HOXA4 [14] = target: HOXA4 (Homo sapiens, UniProt Q00056 201-287, W262R)
# HOXA4 [15] = target: HOXA4 (Homo sapiens, UniProt Q00056 201-287, R217L)
# HOXA4 [16] = target: HOXA4 (Homo sapiens, UniProt Q00056 201-287)
# HOXA4 [17] = target: HOXA4 (Homo sapiens, UniProt Q00056 201-287, W262F)
# HOXA7 [18] = target: HOXA7 (Homo sapiens, UniProt P31268 116-202)
# HOXA7 [19] = target: HOXA7 (Homo sapiens, UniProt P31268 116-202, W177C)
# HOXB6 [20] = target: HOXB6 (Homo sapiens, UniProt P17509 132-218, K202E)
# NKX2-6 [21] = target: T7, NKX2-6 (Homo sapiens, UniProt A6NCS4 118-204)
# T7 sequence: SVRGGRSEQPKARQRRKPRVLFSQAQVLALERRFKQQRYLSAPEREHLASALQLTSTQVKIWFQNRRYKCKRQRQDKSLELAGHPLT
# NKX2-6 [22] = target: T8, NKX2-6 (Homo sapiens, UniProt A6NCS4 118-204, F151L)
# T8 sequence: T7 sequence with F34L
# HOXB6 [23] = target: HOXB6 (Homo sapiens, UniProt P17509 132-218)
# HOXA2 [24] = target: HOXA2 (Homo sapiens, UniProt O43364 129-215, R185T)
# HOXD13 [25] = target: HOXD13 (Homo sapiens, UniProt P35453 263-343, T313R)
# HOXA2 [26] = target: HOXA2 (Homo sapiens, UniProt O43364 129-215, R185K)
# HOXD13 [27] = target: HOXD13 (Homo sapiens, UniProt P35453 263-343)
# HOXD13 [28] = target: HOXD13 (Homo sapiens, UniProt P35453 263-343, T313A)
# HOXA2 [29] = target: HOXA2 (Homo sapiens, UniProt O43364 129-215, Y150S)
# HOXA2 [30] = target: HOXA2 (Homo sapiens, UniProt O43364 129-215)
# NKX2-4 = target: T9, NKX2-4 (Homo sapiens, UniProt Q9H2Z4 175-261, T231S)
# T9 sequence: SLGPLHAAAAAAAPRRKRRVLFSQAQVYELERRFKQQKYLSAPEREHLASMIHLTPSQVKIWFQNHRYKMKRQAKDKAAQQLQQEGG
# NKX2-6 [31] = target: T10, NKX2-6 (Homo sapiens, UniProt A6NCS4 118-204, R150C)
# T10 sequence: T7 sequence with R33C
# NKX3-2 [32] = target: NKX3-2 (Homo sapiens, UniProt P78367 192-278, P234S)
# NKX3-2 [33] = target: NKX3-2 (Homo sapiens, UniProt P78367 192-278)
# HOXC10 [34] = target: HOXC10 (Homo sapiens, UniProt Q9NYD6 254-340)
# HOXC10 [35] = target: HOXC10 (Homo sapiens, UniProt Q9NYD6 254-340, K271E)
# HOXC10 (Homo sapiens, UniProt Q9NYD6 254-340, K271E), sequence (Q9NYD6 254-340 K271E): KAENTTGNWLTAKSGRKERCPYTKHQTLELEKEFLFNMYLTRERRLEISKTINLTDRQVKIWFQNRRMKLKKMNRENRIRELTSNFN
# NKX2-5 (Homo sapiens, UniProt P52952 125-210, R139K), sequence (P52952 125-210 R139K): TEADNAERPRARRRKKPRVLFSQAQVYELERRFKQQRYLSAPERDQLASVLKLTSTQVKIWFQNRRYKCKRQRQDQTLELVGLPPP
# NKX2-5 (Homo sapiens, UniProt P52952 125-210), sequence (P52952 125-210): as the sequence (P52952 125-210 R139K) above, with K15R counted along it
# HOXA2 (Homo sapiens, UniProt O43364 129-215), sequence (O43364 129-215): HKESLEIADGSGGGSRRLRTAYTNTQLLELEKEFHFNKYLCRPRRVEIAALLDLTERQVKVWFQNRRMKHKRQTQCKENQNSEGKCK
# HOXA2 (Homo sapiens, UniProt O43364 129-215, R185K), sequence (O43364 129-215 R185K): as the sequence (O43364 129-215) above, with R57K counted along it
# HOXA2 (Homo sapiens, UniProt O43364 129-215, R185T), sequence (O43364 129-215 R185T): as the sequence (O43364 129-215) above, with R57T counted along it
# HOXA2 (Homo sapiens, UniProt O43364 129-215, Y150S), sequence (O43364 129-215 Y150S): as the sequence (O43364 129-215) above, with Y22S counted along it
# HOXD13 (Homo sapiens, UniProt P35453 263-343, T313A), sequence (P35453 263-343 T313A): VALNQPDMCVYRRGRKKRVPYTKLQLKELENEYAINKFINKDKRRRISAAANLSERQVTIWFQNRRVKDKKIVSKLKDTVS
# MSX2 (Homo sapiens, UniProt P35548 130-214, F161Y), sequence (P35548 130-214 F161Y): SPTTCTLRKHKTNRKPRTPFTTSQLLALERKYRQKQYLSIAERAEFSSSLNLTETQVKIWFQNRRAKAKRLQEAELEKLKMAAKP
# HOXA7 (Homo sapiens, UniProt P31268 116-202, W177C), sequence (P31268 116-202 W177C): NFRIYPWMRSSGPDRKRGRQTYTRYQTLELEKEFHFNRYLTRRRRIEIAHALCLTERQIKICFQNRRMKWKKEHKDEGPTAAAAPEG
# PRRX1 (Homo sapiens, UniProt P54821 80-166, F113S), sequence (P54821 80-166 F113S): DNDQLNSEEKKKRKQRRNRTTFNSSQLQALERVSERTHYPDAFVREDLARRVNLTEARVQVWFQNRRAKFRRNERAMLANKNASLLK
# HOXA4 (Homo sapiens, UniProt Q00056 201-287), sequence (Q00056 201-287): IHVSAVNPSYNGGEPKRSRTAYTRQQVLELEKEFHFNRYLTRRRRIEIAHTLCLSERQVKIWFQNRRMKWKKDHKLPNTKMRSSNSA
# HOXA4 (Homo sapiens, UniProt Q00056 201-287, W262F), sequence (Q00056 201-287 W262F): as the sequence (Q00056 201-287) above, with W62F counted along it
# HOXB6 (Homo sapiens, UniProt P17509 132-218, K202E), sequence (P17509 132-218 K202E): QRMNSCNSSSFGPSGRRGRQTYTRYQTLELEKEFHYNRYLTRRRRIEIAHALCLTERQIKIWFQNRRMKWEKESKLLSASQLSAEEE
# HOXD13 (Homo sapiens, UniProt P35453 263-343, T313R), sequence (P35453 263-343 T313R): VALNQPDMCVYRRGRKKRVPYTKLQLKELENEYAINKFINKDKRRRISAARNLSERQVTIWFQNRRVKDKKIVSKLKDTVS
# HOXA4 (Homo sapiens, UniProt Q00056 201-287, W262R), sequence (Q00056 201-287 W262R): as the sequence (Q00056 201-287) above, with W62R counted along it
# HOXC10 (Homo sapiens, UniProt Q9NYD6 254-340), sequence (Q9NYD6 254-340): as the sequence (Q9NYD6 254-340 K271E) above, with E18K counted along it
# NKX3-2 (Homo sapiens, UniProt P78367 192-278), sequence (P78367 192-278): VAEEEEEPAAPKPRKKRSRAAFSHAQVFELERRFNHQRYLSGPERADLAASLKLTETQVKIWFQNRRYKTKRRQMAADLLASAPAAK
# NKX3-2 (Homo sapiens, UniProt P78367 192-278, P234S), sequence (P78367 192-278 P234S): as the sequence (P78367 192-278) above, with P43S counted along it
# HOXD13 (Homo sapiens, UniProt P35453 263-343), sequence (P35453 263-343): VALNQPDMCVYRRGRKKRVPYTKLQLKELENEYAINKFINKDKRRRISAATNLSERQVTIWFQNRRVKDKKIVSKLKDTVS
# HOXB6 (Homo sapiens, UniProt P17509 132-218), sequence (P17509 132-218): as the sequence (P17509 132-218 K202E) above, with E71K counted along it
# PRRX1 (Homo sapiens, UniProt P54821 80-166), sequence (P54821 80-166): as the sequence (P54821 80-166 F113S) above, with S34F counted along it
# HOXA4 (Homo sapiens, UniProt Q00056 201-287, R217L), sequence (Q00056 201-287 R217L): as the sequence (Q00056 201-287) above, with R17L counted along it
# HOXA7 (Homo sapiens, UniProt P31268 116-202), sequence (P31268 116-202): as the sequence (P31268 116-202 W177C) above, with C62W counted along it
# MSX2 (Homo sapiens, UniProt P35548 130-214), sequence (P35548 130-214): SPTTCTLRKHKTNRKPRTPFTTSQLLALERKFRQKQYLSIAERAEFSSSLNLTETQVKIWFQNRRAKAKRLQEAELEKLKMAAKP
# MSX2 (Homo sapiens, UniProt P35548 130-214, R199I), sequence (P35548 130-214 R199I): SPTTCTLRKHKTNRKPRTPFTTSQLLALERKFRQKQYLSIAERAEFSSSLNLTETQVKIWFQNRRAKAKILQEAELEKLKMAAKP
sequence,measurement,setting,value
CCGCCTCC,binding signal,NKX2-5 [1],"8.96 upbm affinity estimate (log intensity, higher = more binding, comparable within an allelic series)"
same,binding signal,PAX4 [2],"9.24 upbm affinity estimate (log intensity, higher = more binding, comparable within an allelic series)"
same,binding signal,PRRX1 [3],"9.25 upbm affinity estimate (log intensity, higher = more binding, comparable within an allelic series)"
same,binding signal,PAX4 [4],"9.34 upbm affinity estimate (log intensity, higher = more binding, comparable within an allelic series)"
same,binding signal,MSX2 [5],"9.48 upbm affinity estimate (log intensity, higher = more binding, comparable within an allelic series)"
same,binding signal,PAX4 [6],"9.3 upbm affinity estimate (log intensity, higher = more binding, comparable within an allelic series)"
same,binding signal,PAX4 [7],"9.19 upbm affinity estimate (log intensity, higher = more binding, comparable within an allelic series)"
same,binding signal,MSX2 [8],"9.45 upbm affinity estimate (log intensity, higher = more binding, comparable within an allelic series)"
same,binding signal,PAX4 [9],"9.18 upbm affinity estimate (log intensity, higher = more binding, comparable within an allelic series)"
same,binding signal,MSX2 [10],"9.54 upbm affinity estimate (log intensity, higher = more binding, comparable within an allelic series)"
same,binding signal,PAX4 [11],"9.29 upbm affinity estimate (log intensity, higher = more binding, comparable within an allelic series)"
same,binding signal,PRRX1 [12],"9.06 upbm affinity estimate (log intensity, higher = more binding, comparable within an allelic series)"
same,binding signal,NKX2-5 [13],"9 upbm affinity estimate (log intensity, higher = more binding, comparable within an allelic series)"
CACCCCCG,binding signal,NKX2-5 [1],"8.95 upbm affinity estimate (log intensity, higher = more binding, comparable within an allelic series)"
same,binding signal,HOXA4 [14],"9.9 upbm affinity estimate (log intensity, higher = more binding, comparable within an allelic series)"
same,binding signal,HOXA4 [15],"9.84 upbm affinity estimate (log intensity, higher = more binding, comparable within an allelic series)"
same,binding signal,HOXA4 [16],"9.95 upbm affinity estimate (log intensity, higher = more binding, comparable within an allelic series)"
same,binding signal,HOXA4 [17],"9.77 upbm affinity estimate (log intensity, higher = more binding, comparable within an allelic series)"
same,binding signal,NKX2-5 [13],"9 upbm affinity estimate (log intensity, higher = more binding, comparable within an allelic series)"
AGGCCAGC,binding signal,NKX2-5 [1],"8.71 upbm affinity estimate (log intensity, higher = more binding, comparable within an allelic series)"
same,binding signal,HOXA7 [18],"8.41 upbm affinity estimate (log intensity, higher = more binding, comparable within an allelic series)"
same,binding signal,HOXA7 [19],"8.42 upbm affinity estimate (log intensity, higher = more binding, comparable within an allelic series)"
same,binding signal,NKX2-5 [13],"8.67 upbm affinity estimate (log intensity, higher = more binding, comparable within an allelic series)"
TCACTTAA,binding signal,NKX2-5 [1],"12.2 upbm affinity estimate (log intensity, higher = more binding, comparable within an allelic series)"
same,binding signal,HOXB6 [20],"9.72 upbm affinity estimate (log intensity, higher = more binding, comparable within an allelic series)"
same,binding signal,NKX2-6 [21],"13.4 upbm affinity estimate (log intensity, higher = more binding, comparable within an allelic series)"
same,binding signal,NKX2-6 [22],"10.6 upbm affinity estimate (log intensity, higher = more binding, comparable within an allelic series)"
same,binding signal,NKX2-5 [13],"12.3 upbm affinity estimate (log intensity, higher = more binding, comparable within an allelic series)"
same,binding signal,HOXB6 [23],"10.7 upbm affinity estimate (log intensity, higher = more binding, comparable within an allelic series)"
CAGCCCGG,binding signal,NKX2-5 [1],"8.37 upbm affinity estimate (log intensity, higher = more binding, comparable within an allelic series)"
same,binding signal,HOXA2 [24],"7.16 upbm affinity estimate (log intensity, higher = more binding, comparable within an allelic series)"
same,binding signal,HOXD13 [25],"9.5 upbm affinity estimate (log intensity, higher = more binding, comparable within an allelic series)"
same,binding signal,HOXA2 [26],"10.1 upbm affinity estimate (log intensity, higher = more binding, comparable within an allelic series)"
same,binding signal,HOXD13 [27],"9.67 upbm affinity estimate (log intensity, higher = more binding, comparable within an allelic series)"
same,binding signal,HOXD13 [28],"9.74 upbm affinity estimate (log intensity, higher = more binding, comparable within an allelic series)"
same,binding signal,HOXA2 [29],"10.3 upbm affinity estimate (log intensity, higher = more binding, comparable within an allelic series)"
same,binding signal,HOXA2 [30],"7.06 upbm affinity estimate (log intensity, higher = more binding, comparable within an allelic series)"
same,binding signal,NKX2-5 [13],"8.35 upbm affinity estimate (log intensity, higher = more binding, comparable within an allelic series)"
TAAGTACA,binding signal,NKX2-5 [1],"12.4 upbm affinity estimate (log intensity, higher = more binding, comparable within an allelic series)"
same,binding signal,NKX2-4,"12.8 upbm affinity estimate (log intensity, higher = more binding, comparable within an allelic series)"
same,binding signal,NKX2-6 [31],"11.9 upbm affinity estimate (log intensity, higher = more binding, comparable within an allelic series)"
same,binding signal,NKX2-6 [21],"13.3 upbm affinity estimate (log intensity, higher = more binding, comparable within an allelic series)"
same,binding signal,NKX2-6 [22],"10.5 upbm affinity estimate (log intensity, higher = more binding, comparable within an allelic series)"
same,binding signal,NKX3-2 [32],"12.6 upbm affinity estimate (log intensity, higher = more binding, comparable within an allelic series)"
same,binding signal,NKX2-5 [13],"12.4 upbm affinity estimate (log intensity, higher = more binding, comparable within an allelic series)"
same,binding signal,NKX3-2 [33],"12.6 upbm affinity estimate (log intensity, higher = more binding, comparable within an allelic series)"
ACACCGGG,binding signal,NKX2-5 [1],"8.93 upbm affinity estimate (log intensity, higher = more binding, comparable within an allelic series)"
same,binding signal,HOXC10 [34],"10.2 upbm affinity estimate (log intensity, higher = more binding, comparable within an allelic series)"
same,binding signal,HOXC10 [35],"10 upbm affinity estimate (log intensity, higher = more binding, comparable within an allelic series)"
same,binding signal,NKX2-5 [13],"8.94 upbm affinity estimate (log intensity, higher = more binding, comparable within an allelic series)"
CCGAGGTC,binding signal,NKX2-5 [1],"8.47 upbm affinity estimate (log intensity, higher = more binding, comparable within an allelic series)"
same,binding signal,HOXA2 [24],"6.93 upbm affinity estimate (log intensity, higher = more binding, comparable within an allelic series)"
same,binding signal,HOXA2 [26],"10.2 upbm affinity estimate (log intensity, higher = more binding, comparable within an allelic series)"
same,binding signal,HOXA2 [29],"10.4 upbm affinity estimate (log intensity, higher = more binding, comparable within an allelic series)"
same,binding signal,HOXA2 [30],"7.18 upbm affinity estimate (log intensity, higher = more binding, comparable within an allelic series)"
same,binding signal,NKX2-5 [13],"8.66 upbm affinity estimate (log intensity, higher = more binding, comparable within an allelic series)"
